Measurements as given in PubChem BioAssay.
For some assays here: Entries with a potency or affinity are not part of this list. Activity calls are given as the source filed them.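 Rule for the calls, unless noted: active = primary screen hit whose calcium fluorescence ratio, in both repeats, exceeds the weak agonist control mean by 3 SD; inactive = the rest.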

Tests used:
[1] = tested on: TRPC4 beta (transient receptor potential cation channel C4), mouse; test: TRPC4 cation channel opening, retest – cell-based, Fluo4 calcium, HEK293 TRPC4beta/mu-opioid, duplicates, 10 µM, confirmation (AID 2426;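 active = fluorescence ratio normalized to control raised more than 50% in primary screen plus both repeat runs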;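 for activation: percent rise of integrated ratio over buffer wells lacking compound which define 0%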); details: Fluo4 calcium fluorescence, at 10 µM; active compounds read high
[2] = tested on: transient receptor potential cation channel C4 beta (TRPC4), mouse; test: TRPC4 cation channel opening, second retest – cell-based, second round, Fluo4, HEK293 TRPC4beta/mu-opioid, 1 µM, confirmation (AID 2461;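 active = primary screen active and over 50% activation in each of two duplicate runs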;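 for activation: 0% = wells without test compound as baseline of integrated fluorescence ratio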); details: Fluo4 calcium fluorescence, at 1 µM; active compounds read high
[3] = tested on: TRPC4 (transient receptor potential cation channel C4 beta), mouse; test: potentiation of DAMGO EC20 TRPC4 response – cell-based, second round, Fluo-4, HEK293 TRPC4beta/mu-opioid, 1 µM, confirmation (AID 2554;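 active = primary screen hit whose fluorescence ratio, in both repeats, exceeds the weak agonist control mean by 3 SD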); details: DAMGO EC20, Fluo-4 calcium flux, at 1 µM; active compounds read high
[4] = tested on: TRPC4 beta (transient receptor potential cation channel C4), mouse; test: potentiation of DAMGO EC20 TRPC4 response – cell-based, Fluo-4, HEK293 TRPC4beta/mu-opioid, confirmation (AID 2555); details: DAMGO EC20, Fluo-4 calcium flux, at 10 µM; active compounds read high
[5] = target: Short transient receptor potential channel 4 (Mus musculus) (UniProt Q9QUQ5); test: blockers of DAMGO-evoked TRPC4 calcium flux – cell-based, Fluo4, HEK293 TRPC4beta/mu-opioid, confirmation (AID 2636;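 active = calcium signal cut by more than 3 SD below the full-agonist control yet still positive, in both repeats and the earlier primary screen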); details: at 10 µM; active compounds read high
Sequence of Short transient receptor potential channel 4 (Mus musculus) (Q9QUQ5 whole entry, looked up): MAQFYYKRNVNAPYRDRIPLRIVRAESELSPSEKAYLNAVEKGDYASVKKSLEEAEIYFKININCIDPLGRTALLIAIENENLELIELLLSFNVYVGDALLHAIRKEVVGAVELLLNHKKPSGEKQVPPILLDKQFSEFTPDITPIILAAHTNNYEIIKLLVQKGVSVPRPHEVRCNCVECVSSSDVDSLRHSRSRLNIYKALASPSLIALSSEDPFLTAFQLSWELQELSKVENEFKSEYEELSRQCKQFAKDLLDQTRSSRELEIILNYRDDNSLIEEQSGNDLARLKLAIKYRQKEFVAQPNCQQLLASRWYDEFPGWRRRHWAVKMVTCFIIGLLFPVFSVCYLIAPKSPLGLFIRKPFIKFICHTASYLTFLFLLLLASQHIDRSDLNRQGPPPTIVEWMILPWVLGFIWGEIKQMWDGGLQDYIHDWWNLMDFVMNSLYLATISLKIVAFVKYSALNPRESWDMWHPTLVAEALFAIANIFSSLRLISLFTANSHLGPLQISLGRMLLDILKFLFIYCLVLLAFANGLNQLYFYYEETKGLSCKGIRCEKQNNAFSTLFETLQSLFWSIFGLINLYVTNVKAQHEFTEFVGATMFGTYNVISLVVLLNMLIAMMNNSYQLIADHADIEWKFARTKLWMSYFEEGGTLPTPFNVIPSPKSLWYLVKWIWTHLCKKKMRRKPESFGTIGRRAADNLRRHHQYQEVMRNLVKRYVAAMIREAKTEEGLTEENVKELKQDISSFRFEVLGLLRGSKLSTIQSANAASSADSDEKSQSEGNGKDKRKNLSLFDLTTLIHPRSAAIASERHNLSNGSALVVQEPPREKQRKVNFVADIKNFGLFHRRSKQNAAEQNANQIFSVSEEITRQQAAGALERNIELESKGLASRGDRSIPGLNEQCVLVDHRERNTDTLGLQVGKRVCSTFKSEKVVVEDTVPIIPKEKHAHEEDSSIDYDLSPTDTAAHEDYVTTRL

[6] = target: Short transient receptor potential channel 4 (Mus musculus) (UniProt Q9QUQ5); test: blockers of DAMGO-evoked TRPC4 calcium flux – cell-based, second round, Fluo4, HEK293 TRPC4beta/mu-opioid, 1 µM, confirmation (AID 2637;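 active = calcium signal ratio cut to more than 3 SD under the fully stimulated control mean yet still positive, in both repeats and the primary screen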); details: at 1 µM; active compounds read high
[7] = target: Short transient receptor potential channel 4 (Mus musculus) (UniProt Q9QUQ5); test: potentiation of DAMGO-evoked TRPC4 calcium signal – cell-based, HEK293 TRPC4/mu-opioid, Fluo-4 calcium, EC20 DAMGO, dose response (AID 434941;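 active = earlier screen potentiator hit that boosts the TRPC4 ion channel at some dose, with a dose response; inactive = no potentiation, no dose response, or not a prior hit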;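 note: calcium entry triggered by an EC20 dose of DAMGO at the co-expressed mu-opioid receptor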)
[8] = target: Short transient receptor potential channel 4 (Mus musculus) (UniProt Q9QUQ5); test: block of DAMGO-driven TRPC4 calcium entry – cell-based, HEK293 TRPC4/mu-opioid, Fluo-4 calcium, dose response (AID 434942;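 active = primary screen inhibitor hit that blocks the TRPC4 channel at some tested dose, yielding a dose curve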)
[9] = target: Short transient receptor potential channel 6 (Mus musculus) (UniProt Q61143); test: TRPC6 blockade by TRPC4 inhibitor hits – cell-based, HEK293, membrane potential dye, duplicate, selectivity assay for TRPC4 inhibitor project, confirmation (AID 434948;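 active = active in primary screen and both duplicates, each dropping signal beyond three positive-control SD with fluorescence still positive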); details: HEK293 TRPC6, membrane potential dye fluorescence, at 10 µM, stimulated with maximal-effect acetylcholine; active compounds read high
Sequence of Short transient receptor potential channel 6 (Mus musculus) (Q61143 whole entry, looked up): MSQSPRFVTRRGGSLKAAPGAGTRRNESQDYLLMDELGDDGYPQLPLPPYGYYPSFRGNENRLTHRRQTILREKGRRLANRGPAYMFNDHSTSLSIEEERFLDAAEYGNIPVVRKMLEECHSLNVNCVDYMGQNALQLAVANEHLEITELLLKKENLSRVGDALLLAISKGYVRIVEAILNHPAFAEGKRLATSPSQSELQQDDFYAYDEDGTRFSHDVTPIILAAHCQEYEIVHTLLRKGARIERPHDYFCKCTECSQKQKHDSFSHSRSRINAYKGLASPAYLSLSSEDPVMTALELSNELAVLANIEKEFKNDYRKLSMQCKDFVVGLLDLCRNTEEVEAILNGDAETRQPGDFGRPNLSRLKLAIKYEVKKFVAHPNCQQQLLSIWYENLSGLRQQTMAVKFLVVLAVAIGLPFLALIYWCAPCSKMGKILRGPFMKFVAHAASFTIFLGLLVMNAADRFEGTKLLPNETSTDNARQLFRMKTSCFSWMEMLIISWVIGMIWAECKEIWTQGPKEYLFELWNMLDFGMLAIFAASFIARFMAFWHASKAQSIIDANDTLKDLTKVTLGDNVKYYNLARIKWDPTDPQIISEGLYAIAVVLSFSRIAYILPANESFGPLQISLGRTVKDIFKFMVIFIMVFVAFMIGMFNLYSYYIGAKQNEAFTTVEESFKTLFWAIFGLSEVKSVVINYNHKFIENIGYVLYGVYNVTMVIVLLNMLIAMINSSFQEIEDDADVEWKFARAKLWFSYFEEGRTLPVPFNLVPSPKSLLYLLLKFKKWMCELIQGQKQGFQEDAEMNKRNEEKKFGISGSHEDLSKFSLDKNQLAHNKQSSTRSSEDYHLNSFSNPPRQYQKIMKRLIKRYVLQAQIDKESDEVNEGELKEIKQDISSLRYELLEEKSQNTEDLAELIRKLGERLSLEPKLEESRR

[10] = target: Short transient receptor potential channel 6 (Mus musculus) (UniProt Q61143); test: TRPC6 opening by TRPC4 activator hits – cell-based, HEK293, membrane potential dye, duplicate, selectivity assay for TRPC4 activator project, confirmation (AID 434950;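 active = membrane potential signal rise above negative control mean plus 3 SD in both duplicates, also active in the earlier TRPC4 screen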;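 for activation: 0% = buffer only wells and 100% = acetylcholine maximal-effect wells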); details: HEK293 TRPC6, membrane potential fluorescence, at 10 µM; activation: active compounds read high; outcome: activation
[11] = target: Short transient receptor potential channel 6 (Mus musculus) (UniProt Q61143); test: positive modulators of mouse TRPC6 channel – HEK293 cells, membrane potential dye, duplicate, selectivity assay for TRPC4 potentiator project, confirmation (AID 434952;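 active = compound raising the membrane signal above positive-control mean plus 3 SD in both repeats, and a primary screen hit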); details: HEK293 TRPC6, membrane potential dye fluorescence, at 10 µM, maximal acetylcholine added after compound; active compounds read high
[12] = target: Short transient receptor potential channel 4 (Mus musculus) (UniProt Q9QUQ5); test: calcium flux activators in TRPC4/5HT1a cells, counter-screen for TRPC4 activator project, cell-based, second counter screen, HEK293 TRPC4/5HT1a, Fluo-4 (AID 434977;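 active = calcium signal rise above buffer-control mean plus 5 SD in both duplicates, and also a hit in the primary screen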;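 for activation: plate controls were assay buffer for no effect and maximal serotonin response for full effect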); details: Fluo-4 calcium flux, at 10 µM; active compounds read high
[13] = serotonin-gated TRPC4 signal block – cell-based, second counter screen, HEK293 TRPC4/5HT1a, Fluo-4, counter-screen for TRPC4 inhibitor project, confirmation (AID 434978;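 active = primary screen active whose calcium signal fell more than 3 SD beyond the full-serotonin control mean in both duplicate plates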;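 note: serotonin given first at submaximal then at maximal dose after compound preincubation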); details: Fluo-4 calcium flux, at 10 µM, serotonin added to trigger calcium flux; active compounds read high
[14] = tested on: TRPC4 (mouse), co-expressed with 5HT1a in HEK293; test: enhancement of serotonin-evoked TRPC4 response – cell-based, second counter screen, HEK293 TRPC4/5HT1a, Fluo-4, counter-screen for TRPC4 potentiator project, confirmation (AID 434979;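 active = signal rise over 3 SD above mean of control wells given weak agonist, in both repeats and first screen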); details: Fluo-4 calcium flux, at 10 µM, serotonin added at its EC20 dose; active compounds read high
[15] = nonspecific calcium rise without TRPC4 – cell-based, HEK293 mu-opioid receptor line, counter-screen for TRPC4 activator project, confirmation (AID 449723;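 active = hit in primary screen, with calcium signal over 5 SD above buffer well mean in both duplicates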;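 note: counter screen cells carry the mu-opioid receptor alone and lack TRPC4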); details: HEK293 mu-opioid cells, Fluo-4 calcium fluorescence, at 10 µM; active compounds read high
[16] = nonspecific potentiation of DAMGO calcium response – cell-based, HEK293 mu-opioid receptor line, counter-screen for TRPC4 allosteric potentiator project, confirmation (AID 449724;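 active = calcium signal rise more than 3 SD above the low-dose agonist control mean, in both duplicate plates and the primary screen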); details: HEK293 mu-opioid receptor cells, Fluo-4 calcium flux, at 10 µM, compound added before EC20 DAMGO stimulus; active compounds read high

SMILES | activation [1] | activation [2] | outcome [3] | outcome [4] | outcome [5] | outcome [6] | outcome [7] | outcome [8] | outcome [9] | outcome [10] | outcome [11] | activation [12] | outcome [13] | outcome [14] | outcome [15] | outcome [16] | outcome [1] | outcome [2] | outcome [12] | activation [10]
O=C(NCCCN1CCN(CCCNC(=O)c2ccc3c(c2)OCO3)CC1)c1ccc2c(c1)OCO2 | 112% (active) | 76% (active) | inactive | inactive | inactive | inactive | inactive | inactive | inactive | inactive | inactive | 37.2% (active) | inactive | inactive | inactive | inactive | – | – | – | –
CN(C)CCCN(C(=O)c1ccc(S(=O)(=O)N(C)Cc2ccccc2)cc1)c1nc2cc3c(cc2s1)OCO3 | – | – | inactive | inactive | inactive | inactive | inactive | inactive | inactive | inactive | inactive | – | inactive | inactive | inactive | inactive | inactive | inactive | inactive | –
CCOC(=O)c1oc2ccc(OC)cc2c1NC(=O)CN1CCN(C)CC1 | – | – | inactive | inactive | inactive | inactive | inactive | inactive | inactive | – | inactive | 12.8% (active) | inactive | inactive | inactive | inactive | inactive | inactive | – | 32% (active)
COc1ccccc1N1CCN(C(c2cccs2)C(C)NC(=O)c2cccs2)CC1 (centres undefined) | – | – | inactive | inactive | inactive | inactive | inactive | inactive | inactive | – | inactive | – | inactive | inactive | inactive | inactive | inactive | inactive | inactive | 23.5% (active)
Cc1ccc(C)c(CN2CCC(CNC(=O)CCc3nnc4ccc(N5CCCCC5)nn34)CC2)c1 | 157% (active) | 92% (active) | inactive | inactive | inactive | inactive | inactive | inactive | inactive | inactive | inactive | – | inactive | inactive | inactive | inactive | – | – | inactive | –
FC(F)(F)c1cnc(N2CCCN(C(=S)Nc3ccccc3)CC2)c(Cl)c1 | 208% (active) | 62% (active) | inactive | inactive | inactive | inactive | inactive | inactive | inactive | inactive | inactive | 84.8% (active) | inactive | inactive | inactive | inactive | – | – | – | –
CCCC(=O)N1CCc2cc(-c3nc(N)sc3C)ccc21 | 62% (active) | – | inactive | inactive | inactive | inactive | inactive | inactive | inactive | inactive | inactive | – | inactive | inactive | inactive | inactive | – | inactive | inactive | –
Cc1cc(-c2nn(-c3ccccc3F)cc2CNCCc2cnc[nH]2)c(C)s1 | 89% (active) | 87% (active) | inactive | inactive | inactive | inactive | inactive | inactive | inactive | inactive | inactive | 39.8% (active) | inactive | inactive | inactive | inactive | – | – | – | –
O=C(NCCc1cccc(Cl)c1)c1ccc(OC2CCN(Cc3ccccn3)CC2)cc1 | 69% (active) | – | inactive | inactive | inactive | inactive | inactive | inactive | inactive | – | inactive | – | inactive | inactive | inactive | inactive | – | inactive | inactive | 43.5% (active)
Cc1cc(OCCCCn2ccnc2)cc(C)c1Cl | 102% (active) | – | inactive | inactive | inactive | inactive | inactive | inactive | inactive | – | inactive | 20.1% (active) | inactive | inactive | inactive | inactive | – | inactive | – | 50% (active)
CC(=O)Nc1ccc(CN2CCCC(C(=O)c3cccc(C(F)(F)F)c3)C2)cc1 (centres undefined) | 96% (active) | – | inactive | inactive | inactive | inactive | inactive | inactive | inactive | – | inactive | – | inactive | inactive | inactive | inactive | – | inactive | inactive | 29.5% (active)
CCn1c(N2CCN(C(=O)Nc3ccc(F)cc3)CC2)nc2ccccc21 | 119% (active) | – | inactive | inactive | inactive | inactive | inactive | inactive | inactive | – | inactive | 28.1% (active) | inactive | inactive | inactive | inactive | – | inactive | – | 41% (active)
CCOC(=O)C1(CCOc2ccccc2)CCN(Cc2ccc(OC)c(O)c2)CC1 | 207% (active) | 80% (active) | inactive | inactive | inactive | inactive | inactive | inactive | inactive | – | inactive | – | inactive | inactive | inactive | inactive | – | – | inactive | 66.5% (active)
CCn1cc(CN2CCCC(C(=O)Nc3ccc(-c4nc5ccccc5[nH]4)cc3)C2)c(C)n1 (centres undefined) | 169% (active) | 116% (active) | inactive | inactive | inactive | inactive | inactive | inactive | inactive | – | inactive | 35.7% (active) | inactive | inactive | inactive | inactive | – | – | – | 52% (active)
